Here are results for 84 compounds from PubChem BioAssay AID463173 (ICCB-Longwood Screening Facility, Harvard Medical School, 2010).

Out of some 52,000 compounds screened, about 4,300 (8.3%) were called active. Cut-off read from the data, not from the text of the source: active = survival mostly below about 52% (no sharp cut-off); inactive = mostly above about 56%. The list comes from a sample in which actives are over-represented; it also holds similar structures and randomly drawn compounds.

This assay concerns DeltatarO mutant. In words: growth inhibition of S. aureus wild type versus tarO mutant, primary screen, teichoic acid synthesis inhibitors, RN4220, OD600 (AID 463173). The following applies: OD600, 18 h, hits give low values, screened at 18.75 µg/mL (by protocol).
Consider `Cc1ccccc1Cn1c(=O)n(CCCCCC(=O)NCc2ccc3c(c2)OCO3)c(=O)c2sccc21`, for which the survival was 101% (inactive).
The same measure for `CCOC(=O)c1[nH]c2c(c1Cc1ccccc1)C(=O)CC(c1ccccc1)C2` (centres undefined): 64% (inactive); for `O=[N+]([O-])c1ccc(O)c(-c2ccnc3cc(-c4ccccc4)nn23)c1`: 20% (active); for `O=C(NC1CCCCC1)c1ccc(Cn2c(SCc3ccc(F)cc3)nc3cccnc32)cc1`: 32% (active).
The same measure for `Nc1c(-c2nc(-c3ccc(Cl)cc3)no2)nnn1-c1ccc(C(F)(F)F)c(Cl)c1`: 75% (inactive); for `COc1ccccc1CNC(=O)CCCc1nnc2n(CC(C)C)c(=O)c3sccc3n12`: 95% (inactive); for `CC(C)(C)OC(=O)N1CCC(c2c(C(=O)N3CCN(c4ccccc4F)CC3)cnn2C(C)(C)C)CC1`: 68% (inactive).
The same measure for `CCOC(=O)c1c(C)[nH]c(CCC(=O)NCCCN2CCN(c3ccccc3F)CC2)c1C`: 83% (inactive).
Consider `CCOc1ccc(Cn2nnc(C(=O)Nc3cccc(SC)c3)c2N)cc1`, for which the survival is 30% (active).
As for `Cc1oc(-c2cccc(Cl)c2)nc1CN1CCC(C(=O)NC(C)c2ccccc2)CC1` (centres undefined), the figure is 85% (inactive).
In the case of `Fc1ccc(N2CCN(c3ncnc4[nH]ncc34)CC2)cc1`, the survival was 95% (inactive).
On to `COc1cccc(-c2cc(C(=O)NCCc3ccc(OC)c(OC)c3)no2)c1`, for which the survival is 173% (inactive).
Take `Cc1cccc(N2C(=O)C(CC(=O)Nc3cccc(F)c3)N(Cc3cccs3)C2=O)c1` (centres undefined): the survival was 8% (active).
With `Cc1ccc(-n2ncc(C(=O)NCCCN3CCN(C)CC3)c2C2CCN(C(=O)OC(C)(C)C)CC2)cc1`, the survival was 96% (inactive).
Consider `CC(C)Cn1c(SCc2cccc(F)c2)nc2ccsc2c1=O`, for which the survival was 74% (inactive).
Take `Cc1ccc(C)c(N2CCN(S(=O)(=O)c3cn(C)c(C)n3)CC2)c1`: the survival is 72% (inactive).
Take `COc1cccc(Nc2nc3ccccc3c3nncn23)c1`: the survival was 89% (inactive).
With `Cc1ccc(Cl)cc1-n1c(=O)c2sc3ccccc3c2n(CC(=O)NC2CCCC2)c1=O`, the survival is 13% (active).
The same measure for `CC(C)(C)NC(=S)Nc1ccc2nccnc2c1`: 65% (inactive); for `CC(C)c1ccc(Cc2cn3cc(-c4cc5ccccc5oc4=O)nc3s2)cc1`: 56% (inactive); for `COc1cc(NC(=O)c2cc(-c3ccc(Cl)c(Cl)c3)on2)cc(OC)c1OC`: 111% (inactive).
Regarding `CCOC(=O)c1c(-c2ccccc2)oc2ccc(OCc3cccc(Br)c3)cc12`, the survival is 38% (active).
The same measure for `Cc1ccc(-c2cn3c(n2)sc2cc(C(=O)NCCC4=CCCCC4)ccc23)cc1`: 56% (inactive); for `COc1ccc(C)cc1-n1nnc(C(=O)Nc2cccc(SC)c2)c1C`: 86% (inactive); for `CN(C)S(=O)(=O)c1ccc(C(=O)NCCSc2c(-c3ccccc3)[nH]c3ccccc23)cc1`: 68% (inactive).
For `COc1ccc(Cl)cc1NC(=O)N1CCC(CN2CCCCCC2)CC1`, the survival is 79% (inactive).
With `Cc1ccc2nc(-c3cccc(NC(=O)c4cccc5ccccc45)c3)oc2c1`, the survival is 50% (inactive).
In the case of `COc1ccc(C)cc1NS(=O)(=O)c1c(C(=O)N2CCC(C)CC2)c(C)n(C)c1C`, the survival is 89% (inactive).
The same measure for `O=C(CSc1nc(=O)n(Cc2ccncc2)c2c1CCC2)Nc1ccc(F)cc1F`: 78% (inactive).
With `Cc1ccc(C)c(N2CCN(CCCNC(=O)c3ccc4nc(N5CCCCC5)sc4c3)CC2)c1`, the survival is 71% (inactive).
As for `O=c1ccn2c(n1)OC1C(O)C(CO)OC12` (centres undefined), the figure is 83% (inactive); as for `COc1ccc(OC)c2sc(N3CCN(C(=O)C4COc5ccccc5O4)CC3)nc12` (centres undefined), 88% (inactive).
For `Cn1c(CNc2ccc(Cl)cc2)nnc1SCc1ccc(Cl)cc1`, the survival was 68% (inactive).
As for `CCc1cccc(C)c1NC(=O)c1ccc2c(c1)CCN2S(=O)(=O)c1ccc(Cl)cc1`, the survival was 67% (inactive).
As for `O=C(Nc1c2c(nn1-c1ccc(Cl)cc1)CS(=O)(=O)C2)c1ccc(Br)cc1`, the figure is 52% (active); as for `CN(Cc1ccccc1)C(=O)CSc1nnc(-c2cccc(Cl)c2)o1`, 85% (inactive).
As for `N#CC(C#N)=Cc1ccc(-c2cccc(C(F)(F)F)c2)o1`, the figure is 114% (inactive).
As for `O=C(Cn1cc(S(=O)(=O)Cc2ccccc2F)c2ccccc21)NCc1ccccc1`, the figure is 87% (inactive); as for `CCOC(=O)c1cnc2c(ccc3ccccc32)c1Nc1ccc(Cl)cc1`, 23% (active); as for `CC(=O)c1ccc(S(=O)(=O)Nc2cccc(-c3ccc(N4CCCCC4)nn3)c2)cc1`, 80% (inactive).
As to `C=CCc1ccccc1OCCSc1nc(-c2ccc(C(C)(C)C)cc2)nc2cc(=O)[nH]n12`, the survival is 32% (active).
In the case of `Cc1ccc(Cl)cc1NS(=O)(=O)c1ccc2oc(=O)c3ncn(C)c3c2c1`, the survival was 124% (inactive).
With `Cc1ccc(C(=O)Nc2cccc(C(=O)O)c2)cc1S(=O)(=O)N1CCCC1`, the survival was 81% (inactive).
For `N#C/C(=C\c1ccc(-c2ccc(C(=O)O)cc2)o1)c1nc2ccccc2[nH]1`, the survival was 77% (inactive).
Regarding `O=S(=O)(c1ccc2nc(Nc3cccc(F)c3)ccc2c1)N1CCCC1`, the survival was 72% (inactive).
On to `Cc1ccc(CN(Cc2cccn2-c2nnc(N3CCCC3=O)s2)C(=O)Nc2cc(C)cc(C)c2)cc1`, for which the survival was 123% (inactive).
Turning to `Clc1ccc2nc(NCc3ccccc3)c3nncn3c2c1`, the survival is 96% (inactive).
The same measure for `CCN(C(=O)Cn1nc(Cc2ccncc2)c2ccccc2c1=O)c1cccc(Cl)c1`: 83% (inactive); for `CC(C)Oc1ccccc1NC(=O)CSc1nccn1C`: 60% (inactive); for `COc1cc(NC(=O)c2cccc3c2C(=O)N(C2CCCCC2)C3)cc(OC)c1OC`: 53% (inactive).
As for `CCOC(=O)c1ccccc1NS(=O)(=O)c1ccc(N2CCCCS2(=O)=O)cc1`, the figure is 90% (inactive); as for `O=S(=O)(NCCc1ccccc1)c1ccc(N2CCCCS2(=O)=O)cc1`, 52% (active); as for `COC(=O)c1c(NC(=O)/C(C#N)=C/c2ccccc2)sc2c1C(C(=O)OC)CC2` (centres undefined), 58% (inactive).
The same measure for `O=[N+]([O-])c1cc(-c2nc(-c3ccccc3)no2)ccc1N1CCN(c2ccccc2)CC1`: 77% (inactive); for `CCc1ccc(NC(=O)Cc2csc(COc3cccc(C)c3)n2)cc1`: 88% (inactive); for `COc1ccc(CCNC(=O)c2ccc(Cn3c(=O)c4ccccc4n(CC(=O)C(C)(C)C)c3=O)cc2)cc1OC`: 86% (inactive).
For the compound `CCOc1ccc(CCNC(=O)NCc2noc3ccc(C)cc23)cc1`, the survival is 74% (inactive).
The same measure for `CCCCC(=O)Nc1cccc(OCc2cc(=O)n3ccccc3n2)c1`: 87% (inactive); for `COc1ccccc1NC(=O)CSc1oc(-c2cccs2)nc1S(=O)(=O)c1ccc(Br)cc1`: 68% (inactive).
With `Cc1cc(C)c2oc(-c3ccc(Cl)c(NC(=O)c4cccs4)c3)nc2c1`, the survival was 55% (active).
As for `Cc1ccc2c(c1)c1c(c(=O)n(Cc3ccccc3)c(=O)n1CC(=O)Nc1ccccc1C)n2C`, the figure is 99% (inactive); as for `CCOc1ccccc1C(=O)Nc1ccc(S(=O)(=O)Nc2onc(C)c2C)cc1`, 77% (inactive).
As for `CCn1c(SCc2cccc(Br)c2)nnc1-c1nonc1NC(C)=O`, the figure is 108% (inactive); as for `COc1ccc(CNC(=O)C(=O)Nc2cccc(C)c2C)cc1`, 61% (inactive).
The same measure for `O=c1[nH]c2ccc(N=Cc3ccc(F)cc3)cc2[nH]1`: 73% (inactive).
With `CC(NC(=O)C1CCN(S(=O)(=O)Cc2ccccc2)CC1)c1ccccc1` (centres undefined), the survival is 68% (inactive).
In the case of `CCCC(=O)c1ccc(OC(=O)c2c(-c3ccccc3Cl)noc2C)cc1`, the survival was 102% (inactive).
As for `Cc1cccc(C)c1Nc1c(-c2ccsc2)nc2ccccn12`, the figure is 43% (inactive); as for `CC(C)CCOc1ccc(C(=O)Nc2sc3c(c2C#N)CCCCC3)cc1`, 127% (inactive).
On to `Cc1cccc(NC(=O)c2cc3c(=O)n4cccc(C)c4nc3s2)c1C`, for which the survival was 65% (inactive).
Turning to `Cc1cccc(CNC(=O)CCn2ccc3cc(S(=O)(=O)N4CCCC4)ccc32)c1`, the survival was 87% (inactive).
The same measure for `COc1cccc(C(=O)Nc2cccc(C(=O)OCc3cc(=O)n4c(C)csc4n3)c2)c1`: 128% (inactive); for `O=c1c2cccnc2n(Cc2ccccc2F)c(=O)n1Cc1ccccc1Cl`: 62% (inactive); for `CN(c1ccccc1)S(=O)(=O)c1nnc(NC(=O)c2ccccc2)s1`: 32% (active).
As for `Cc1ccc(S(=O)(=O)CC(=O)Nc2nc3c(C)cc(C)cc3s2)cc1`, the survival is 96% (inactive).
As for `Fc1ccc(Nc2c(-c3c[nH]c4ccccc34)nc3ccccn23)cc1`, the survival was 70% (inactive).
On to `Cc1ccc(C)c(S(=O)(=O)Nc2ccc3c(c2)CCCN3C(=O)c2cccs2)c1`, for which the survival is 47% (active).
As for `O=C1CN(C(=O)Cc2ccc(F)cc2)C(c2ccccc2)c2cc(Br)ccc2N1` (centres undefined), the figure is 58% (inactive).
`O=C(CSc1ccccc1)N1CCc2c([nH]c3ccccc23)C1c1ccc(F)cc1` (centres undefined): the survival is 76% (inactive).
For the compound `COc1ccc(-c2cc(C(F)(F)F)n3nc(C(=O)NCC45CC6CC(CC(C6)C4)C5)cc3n2)cc1`, the survival is 29% (active).
The same measure for `Cc1ccc(Cl)cc1N1CCN(C(=O)c2ccc(NC(=O)c3nsc4ccccc34)cc2)CC1`: 6% (active).
`COc1ccccc1CN1CCN(C(CC(C)C)c2nnnn2Cc2ccc(F)cc2)CC1` (centres undefined): the survival is 85% (inactive).
For `CCOC(=O)CN(Cc1ccccc1)C(C(=O)NC1CCCCC1)c1ccc(C)cc1` (centres undefined), the survival was -3% (active).
As to `O=C(NCCn1ccc2ccccc21)c1ccc(Cl)cc1`, the survival was 87% (inactive).
